# Bioassay records (PubChem)
# ALDH1A1 inh = qHTS Assay for Inhibitors of Aldehyde Dehydrogenase 1 (ALDH1A1); Purified ALDH1A1, NADH fluorescence, propionaldehyde substrate; Potency, µM (highest dose often 75.3 µM), for inactives: at the highest dose activity, negative = inhibition, usual class: inhibitors; actives 7.3% (n = 220,000); Aldehyde dehydrogenase 1A1 (Homo sapiens), P00352; active = well fitted inhibition curve with a large enough effect, not every such curve was filed as active; inconclusive = small, poorly fitted or top-dose-only effect, or another doubt; inactive = no such curve, though single readings can be large or run the other way;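 also: plate controls were no enzyme wells and a reference inhibitor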
# Target sequence (P00352 whole entry, looked up): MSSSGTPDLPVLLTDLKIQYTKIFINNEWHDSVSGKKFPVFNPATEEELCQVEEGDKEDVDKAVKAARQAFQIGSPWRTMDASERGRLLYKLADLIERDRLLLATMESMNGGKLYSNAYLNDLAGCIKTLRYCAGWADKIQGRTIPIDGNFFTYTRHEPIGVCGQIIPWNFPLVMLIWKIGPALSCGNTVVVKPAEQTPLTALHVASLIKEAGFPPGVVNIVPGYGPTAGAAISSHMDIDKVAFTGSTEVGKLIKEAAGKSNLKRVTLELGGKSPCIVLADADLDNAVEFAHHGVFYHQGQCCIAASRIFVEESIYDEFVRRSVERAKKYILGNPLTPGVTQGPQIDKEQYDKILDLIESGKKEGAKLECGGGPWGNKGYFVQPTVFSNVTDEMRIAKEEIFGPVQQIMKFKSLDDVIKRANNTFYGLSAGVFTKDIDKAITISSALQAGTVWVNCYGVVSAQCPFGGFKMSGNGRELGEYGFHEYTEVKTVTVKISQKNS
# LMNA splice mod = qHTS Assay for Modulators of Lamin A Splicing; HeLa LMNA splicing GFP/RFP minigene ratio, 48 h; Potency, µM (highest dose often 46.1 µM), for the others: top-dose ratio change, negative = inhibition, most hits filed as inhibitors; actives 0.01% (n = 200,000); AID 1487, 2009; active = well fitted inhibition curve with a large enough effect in the signal ratio, with a control signal flat, not every such curve was filed as active; inconclusive = small, poorly fitted or top-dose-only effect, or effect the other way, or a change in a side signal; the % refers to the signal ratio
#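 Read-out is the ratio of GFP to DsRed2 object intensity, acquired by 488 nm laser-scanning cytometry on HeLa lamin A-EGFP minigene reporter cells. Compound incubation 48 hrs at 37 °C in Opti-MEM with 2% FBS; DMSO 0.5% final.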
# IMPase Li cell = qHTS Assay for Identifying the Cell-Membrane Permeable IMPase Inhibitors: Potentiation with Lithium | CHO-M1 cells, IP1 TR-FRET (IP-One), carbachol + lithium | Potency, µM (titrated, usually from 59.4 µM), for inactives: at the highest dose activity, negative = IMPase inhibition, most hits filed as inhibitors | actives 0.35% (n = 210,000) | AID 1457, 2008;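 also: IP1 builds up when IMPase is blocked and the TR-FRET signal falls; plate controls were basal vehicle for no effect and high inhibitor control for full effect; nearly all actives have a fitted effect of over 50% in size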
#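 CHO-M1, 2000 cells/well, 16–30 h culture; cpd + low Li+, 30 min 37C; lysis with d2-IP1/Eu-anti-IP1 Ab, 10 min RT; TR-FRET 665/620 ratio and 620 channel; AC50 via Hill.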
# HPGD inh = qHTS Assay for Inhibitors of HPGD (15-Hydroxyprostaglandin Dehydrogenase); purified HPGD, NADH fluorescence kinetic, PGE2 substrate; Potency, µM, for the others: top-dose activity change, negative = inhibition, usual class: inhibitors; actives 4.3% (n = 150,000); AID 894, 2007; active = well fitted inhibition curve with a large enough effect, not every such curve was filed as active; inconclusive = small, poorly fitted or top-dose-only effect, or another doubt; inactive = no such curve, though single readings can be large or run the other way
# Target sequence (P15428 whole entry, looked up): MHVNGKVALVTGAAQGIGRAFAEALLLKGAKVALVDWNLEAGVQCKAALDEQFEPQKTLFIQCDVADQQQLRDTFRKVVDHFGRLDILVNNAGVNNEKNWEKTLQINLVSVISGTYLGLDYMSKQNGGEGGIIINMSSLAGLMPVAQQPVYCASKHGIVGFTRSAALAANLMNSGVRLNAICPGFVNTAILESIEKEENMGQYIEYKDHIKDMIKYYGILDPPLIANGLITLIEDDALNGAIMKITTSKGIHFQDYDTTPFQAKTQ
#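 20 nM HPGD preincubated 15 min at room temperature with compound in 50 mM Tris-HCl pH 8, 0.01% Tween 20. Started with 1 mM NAD+ and 30 uM prostaglandin E2; NADH fluorescence (360/450 nm) read 5 times over 30-s intervals, last minus first.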
# Luc counter = Counterscreen for Luciferase (Kinase-Glo TM) Inhibition. AID 1379, 2008. actives 0.28% (n = 200,000). Kinase-Glo luciferase, ATP luminescence, 8 min. Potency, µM (top dose mostly 38.3 µM), for inactives: at the highest dose activity change, negative = inhibition, actives largely listed as inhibitors; also: nearly all actives have a fitted effect of over 60% in size
#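 Compounds were added to a substrate mix at pH 7.2 (50 mM imidazole, 10 uM ATP, within the enzyme's linear range), followed by Kinase-Glo detection reagent; luminescence was measured after 8 minutes at ambient temperature.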
# Numbers without * were called inactive; ? = inconclusive; · = no result given; [ ] = remark or other dose. A selection: hits, their analogues and other compounds. The true share with any hit is near 9%. Unless noted, calls follow the shape of the dose curve; as a rule, active = well fitted curve in the direction sought with a large enough effect; inconclusive = small, poorly fitted or top-dose-only effect, or another doubt; inactive = no such curve, though single readings can be large; an effect the other way counts as inactive or inconclusive. Unless noted, % is scaled to controls: 0 for no effect and ±100 for the full control effect; potency is read from the fitted curve at half-maximal effect.
SMILES,ALDH1A1 inh,LMNA splice mod,IMPase Li cell,HPGD inh,Luc counter
Cc1oc(-c2ccccc2Cl)nc1Cn1c(SCc2cccc(F)c2)nc2cccnc21,·,-10.4%[46 µM],·,·,·
Cc1ccc(N/C=C2/Sc3ccccc3NC2=O)cc1,22.4µM*,?,6.3%,·,0.2%
O=C(c1cc(-c2ccc(Cl)cc2Cl)on1)N1CCN(C(=O)c2ccco2)CC1,2.82µM*,4.1%,-10.3%[38.3 µM],10µM*,-1.1%
Cc1cc(SCC(=O)c2cc3ccccc3o2)nc2ccccc12,28.2µM*,3.4%,-4.9%[38.3 µM],35.5µM*,-5.1%
Cc1ccc(C)c(NC(=O)C2CCCN2C(=O)NC2CCCCC2)c1 (stereo not given),11.2%,7.2%[46 µM],6.9%,·,-1.4%
NNC(=O)c1ccc(CSc2nc3ccccc3s2)cc1,3.55µM*,?,1.5%,·,1.7%
N#CCCCN1C(=O)C(O)(CC(=O)c2ccc3c(c2)OCCO3)c2ccccc21 (stereo not given),?,-13.3%,-11.6%[38.3 µM],-5.7%,4.1%
CCOC(=O)c1c(N)sc(C(=O)Nc2ccc3c(c2)OCO3)c1C,?,6.4%,34.5%[38.3 µM],?,4.47µM*
CN(C)CCC1CCN(c2cc(C#N)c(C#N)cc2[N+](=O)[O-])CC1,9.4%,·,?,·,-2.6%
COc1ccc(-c2c(C#N)c(N)nc3sc(C(=O)c4ccccc4)c(N)c23)cc1,3.98µM*,-17.4%,?,?,3.5%
N#C/C(=C\c1ccc(O)c([N+](=O)[O-])c1)c1nc2ccccc2s1,?,·,9.2%,·,-4.1%
CN[C@@H]1[C@H](O[C@@H]2O[C@H](CO)[C@@H](N)[C@H](O)[C@@H]2O)O[C@H]2C[C@@H](N)[C@@H](O[C@H]3[C@@H](O)[C@H](O)[C@H](N)C[C@@H]3N)O[C@H]2[C@H]1O,-2.6%[20.9 µM],-12.7%,1.9%,1.0%,0.2%[17.1 µM]
COc1ccc(-c2[nH]ncc2CN(C)CCc2c(C)n[nH]c2C)c(F)c1,10µM*,·,15.7%,·,8.7%
COc1cc(NC(=O)NCCc2c(C)nn(C)c2C)cc(OC)c1OC,·,-5.2%[46 µM],·,·,·
COc1ccc(N2CSC3=C(C#N)C(c4cc(OC)c(OC)cc4OC)CC(=O)N3C2)c(OC)c1 (stereo not given),8.91µM*,6.5%,12.0%[38.3 µM],10µM*,-2.4%
COc1cc(C(C(=O)NC2CCCC2)N(C(=O)Cc2cccs2)C2CC2)cc(OC)c1OC (stereo not given),2.7%,-7.0%[46 µM],4.9%,·,-0.9%
COc1ccccc1Nc1nc(C)cs1,17.8µM*,2.8%,1.9%[38.3 µM],-15.7%,-3.1%
Cc1noc(NS(=O)(=O)c2ccc(NC(=O)CSc3nnc4c(n3)[nH]c3ccccc34)cc2)c1C,9.3%,1.0%,0.9%,-18.5%,0.5%
CN(C)S(=O)(=O)c1cc(NC(=O)CN2CCCc3ccccc32)ccc1Cl,8.91µM*,8.6%[9.22 µM],4.1%,·,1.1%
Cc1ccc(Nc2c(-c3ccc(C)o3)nc3cnccn23)cc1,?,-18.3%,-4.6%[38.3 µM],?,-3.6%
CC(=O)NN1C(=O)/C(=C\c2ccc(Br)o2)SC1=S,?,?,-2.1%,?,-0.7%
Cc1nn(Cc2c(Cl)cccc2Cl)c(C)c1NC(=O)CCCn1nc(C)c([N+](=O)[O-])c1C,3.55µM*,-3.7%,2.6%,-11.7%,-1.8%
CCN(CC)c1ccc(/C=C2/C(=O)ON=C2C)cc1,1.5µM*,-9.8%,3.7%,-19.4%,-2.6%
CCCCNC(=O)CSc1cc(=O)n(C)c2ccccc12,-9.1%,8.8%,-12.2%,14.1µM*,-0.1%
COC(=O)c1ccc(NC(=O)CSc2ccccc2)cc1,5.0%,10.4%,5.7%,-12.7%,1.0%
SMILES,ALDH1A1 inh,LMNA splice mod,IMPase Li cell,HPGD inh,Luc counter
CCN(CC)S(=O)(=O)c1ccc2c(c1)c(=O)c(C(=O)NCCCN(C)c1ccccc1)cn2C,4.4%,-2.4%,22.3%[38.3 µM],-4.3%,0.2%
CC(C#N)On1c(SC(C)C#N)nc2ccccc2c1=O (stereo not given),15.8µM*,13.1%,29.9%[38.3 µM],-7.5%,1.2%
COc1ccc(CCNC(=O)C23CN(Cc4ccccc4)CC2C(c2ccc([N+](=O)[O-])cc2)=NO3)cc1 (stereo not given),15.8µM*,-4.3%,7.1%,-22.7%,3.5%
CCC(=O)N1CCN(c2ccc(NC(=S)NC(=O)COc3ccccc3)cc2)CC1,-1.0%,·,12.4%,·,5.5%
CCOC(=O)C1=C(O)/C(=C\c2ccc(CNC(=O)C(=O)Nc3ccccc3)o2)N=C1C,11.2µM*,?,71.6%[38.3 µM],31.6µM*,-5.5%
Oc1ccc(Cl)cc1-c1cc(-c2ccccc2)n[nH]1,3.6%,?,36.9%[38.3 µM],15.8µM*,3.4%
CCCC(=O)C1=C(c2ccccc2)C(C#N)(C#N)C(C#N)=C1N,?,9.7%,10.9%[38.3 µM],1.41µM*,-2.5%
CCC(CC)C(=O)Nc1cc(Cl)ccc1C,-2.3%,?,16.1%,·,0.0%
COc1ccc(C(=O)Nc2ccc(S(=O)(=O)NC(C)(C)C)cc2)cc1[N+](=O)[O-],17.8µM*,·,12.4%,·,1.9%
CC1CN(C(=S)NC(=O)c2ccc([N+](=O)[O-])cc2)CC(C)O1 (stereo not given),-9.1%,-4.9%,-5.9%[38.3 µM],-0.1%,-1.2%
CCN(CC)C(=O)c1[nH]cnc1C(=O)N[C@@H](Cc1ccccc1)C(=O)OCc1ccccc1,2.2%,·,6.6%,·,·
O=C(COS(=O)c1ccccc1)Nc1cc(Cl)ccc1N1CCOCC1 (stereo not given),1.26µM*,·,4.4%,·,0.6%
CCOC(=O)c1c(C)c(C(=O)NCc2ccccc2OC)c(C)n1C,-2.4%,5.0%,5.2%[38.3 µM],-6.0%,-6.6%
CN(/N=C\c1ccc(O)c(O)c1)c1nc(-c2ccccc2)cc(-c2ccccc2)n1,10.4%,?,7.4%,-25.0%,-1.1%
Cc1ccc(C(=O)c2c[nH]c(C(=O)NCc3cccnc3)c2)cc1,?,?,28.4%[38.3 µM],25.1µM*,1.0%
Cc1c(C(=O)OCC2CCCO2)[nH]c2c1C(=O)CC(c1ccc(N(C)C)cc1)C2 (stereo not given),11.2µM*,?,48.8%[38.3 µM],-12.4%,1.5%
Cc1cc(OCc2nnc(SC(C)C(=O)O)n2Cc2ccccc2)ccc1Cl (stereo not given),-1.7%,21.7%[46 µM],8.7%,·,2.7%
COc1ccc(Oc2ncc3nc(C)c(=O)n(Cc4ccc(F)cc4)c3n2)cc1,25.1µM*,·,11.5%,-18.7%,-0.8%
N=c1ccn(Cc2ccc(Cl)c(Cl)c2)cc1,4.7%,?,1.1%[38.3 µM],-5.5%,-5.0%
CCN(c1ccc(C)cc1C)S(=O)(=O)c1nnc(NC(=O)c2ccc(F)cc2)s1,·,9.6%[46 µM],·,·,·
Cc1ccc(C)c(NC(=O)CS(=O)(=O)c2cccc3nsnc23)c1,2.5%,-7.1%[46 µM],3.3%,·,-0.4%
c1ccc(-c2nc3cc4ccccc4cc3[nH]2)nc1,-0.2%,?,6.4%,-15.4%,11.2µM*
Cc1ccc(N2C(=O)CN(Cc3sccc3C)C2=S)cc1C,?,?,7.4%,3.16µM*,-1.6%
Cc1ccc(-n2cc(CN3CCN(Cc4nccn4C)CC3)c(-c3ccc(F)cc3)n2)cc1,25.1µM*,·,7.3%,·,-2.0%
